Compounds with a hit are over-represented: about 7.6% of the library has one in this group of screens.
ELG1 DNA repair = inhibitors of ELG1-dependent DNA repair in HEK293T cells | HEK293T ELG1-luciferase reporter, luminescence, 16 h; DNA damage induced by 5-fluorouridine | Potency, µM (doses to about 46.1 µM), hits mostly inhibitors | hit rate 2.3% among 330,000; further: nearly all actives have a fitted effect of over 55% in size
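DMSO vehicle served as the neutral condition. Each well held 2,000 cells given 5-fluorouridine plus compound; after 16 hr at 37 °C/5% CO2, ONE-Glo was added and luciferase measured 30 min later.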
RORg inh = ROR gamma (mouse) transcription inhibition. P51450. Drosophila S2 Gal4-RORgamma UAS-luciferase reporter, 20 h. Potency, µM (doses to about 53.6 µM), most hits filed as inhibitors. hit rate 5.4% among 310,000; further: nearly all actives have a fitted effect of over 60% in size
Target sequence (P51450 whole entry, looked up, the tested form may be a part): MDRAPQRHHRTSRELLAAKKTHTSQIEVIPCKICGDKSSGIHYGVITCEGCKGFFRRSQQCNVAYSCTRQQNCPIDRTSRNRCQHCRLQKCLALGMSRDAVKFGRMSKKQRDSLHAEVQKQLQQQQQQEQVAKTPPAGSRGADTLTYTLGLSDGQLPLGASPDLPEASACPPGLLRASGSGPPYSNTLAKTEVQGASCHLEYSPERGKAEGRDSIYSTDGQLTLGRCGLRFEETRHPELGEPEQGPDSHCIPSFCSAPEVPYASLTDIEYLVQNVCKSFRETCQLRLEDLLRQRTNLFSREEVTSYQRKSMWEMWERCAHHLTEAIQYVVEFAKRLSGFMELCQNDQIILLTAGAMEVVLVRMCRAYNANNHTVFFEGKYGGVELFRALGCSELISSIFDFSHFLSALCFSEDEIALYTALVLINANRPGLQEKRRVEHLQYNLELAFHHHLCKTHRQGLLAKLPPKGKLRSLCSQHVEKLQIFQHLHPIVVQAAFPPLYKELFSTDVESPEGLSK
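Luciferase reporter read in Schneider cells carrying Gal4-RORγ (mouse) and UAS-Photinus luciferase; cells given compound 1 h before 700 uM copper sulfate induction, then incubated 20 h at ambient temperature.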
p53 reactivation = mutant p53 re-activation in reporter cells; H1299 p53-A138V BP100-luciferase reporter, luminescence, 24 h; Potency, µM (series often up to 92.2 µM), usual class: activators; hit rate 0.063% among 320,000; AID 504706; further: nearly all actives have a fitted effect of over 45% in size
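H1299 (p53-null), stable ts p53-A138V + BP100-Luc; 1000 cells/well, Opti-MEM/10% FBS; cpd 4 pt, 1:5; 24 h, 37 deg C, 5% CO2; detection reagent 10 min RT; luminescence.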
VP16 counter = inhibits Gal4-VP16 luciferase reporter, ROR gamma counter-screen | Drosophila S2 Gal4-VP16 UAS-luciferase, luminescence, 20 h | hit rate 3.5% among 310,000 | Potency, µM (titrated, usually from 53.6 µM), usual class: inhibitors;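 further: Gal4-VP16 expression switched on by copper sulfate through the metallothionein promoter; nearly all actives have a fitted effect of over 50% in size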
Giardia kill = kills Giardia lamblia; Giardia lamblia trophozoite viability; activity change, % at 7.66 µM, hits read low; hit rate 0.15% among 340,000; AID 540267; in the data active means activity change below about -80%; inconclusive means between about -30% and that limit;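 further: parasites exposed to compound for two days anaerobically before the ATP read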
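Trophozoites 100 cells/well + cpd; 48 hrs, 37 deg C, anaerobic. ATPLite 1-Step added, 15-30 min RT, luminescence read (ATP-based viability).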
BRCA1 expr act = activators of BRCA1 expression. MCF7-BRCA1-FFLuc reporter, luminescence, 48 h; response scale: scaled: vehicle 0%, 10 µM genistein 100%. Potency, µM (highest dose often 46.1 µM), actives largely listed as activators. hit rate 1.1% among 380,000. AID 624202; further: nearly all actives have a fitted effect of over 80% in size
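Cells: MCF7-BRCA1-FFLuc, 2000/well. Exposure: 48 h, 37 °C, 5% CO2. Read: luminescence, 15 min post-substrate. Controls: genistein 10 microM (maximal activation), DMSO (neutral).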
Hits are given with their value; – = inactive; ? = inconclusive; · = no result shown; [ ] = remark or other dose. Unless noted, the call rests on the fitted dose curve; in most records, active means well fitted curve in the direction sought with a large enough effect; inconclusive means small, poorly fitted or top-dose-only effect, or another doubt; inactive means no such curve, though single readings can be large; an effect the other way counts as inactive or inconclusive.

SMILES | ELG1 DNA repair | RORg inh | p53 reactivation | VP16 counter | Giardia kill | BRCA1 expr act
CCN1CCN(c2ccc(NC(=O)c3ccc4c(c3)OCCO4)cc2C)CC1 | ? | · | ? | · | – | –
Fc1ccccc1-c1nc2ccccc2[nH]1 | ? | – | – | – | – | 3.98µM
Cc1ncc([N+](=O)[O-])n1CC(=O)NCCc1ccccc1 | – | – | – | – | – | –
Cc1ccc(NS(=O)(=O)c2cccc(C(=O)NCCc3c[nH]c4ccccc34)c2)c(C)c1 | ? | ? | – | 22µM | – | –
C=CCC[C@@H](Cc1ccc(F)cc1)C(=O)OC[C@@H](Cc1c[nH]c2ccccc12)NC(=O)[C@H](CC=C)CC(=O)N(CCO)Cc1ccccc1 | 18.3µM | · | – | · | – | –
O=C(COC(=O)c1ccc(O)cc1)c1ccc2c(c1)OCCO2 | ? | · | – | · | – | 10µM
COC(=O)c1ccc(COC(=O)c2ccccc2OC)cc1 | ? | – | 22µM | – | – | –
CCOc1ccc(/C=N/NC(=S)NC2CC3C=CC2C3)cc1 (configuration not stated) | – | 1µM | – | 3.2µM | – | –
CC1CCCN(S(=O)(=O)c2ccc(C(=O)Nc3nnc(-c4ccccc4Cl)o3)cc2)C1 (configuration not stated) | – | 0.1µM | – | 0.16µM | – | –
COc1ccc(NS(=O)(=O)c2ccc(C)c(C(=O)N(C)CC(=O)Nc3cccc(OC)c3)c2)cc1 | – | · | – | · | – | –
O=C(N/N=C/c1ccncc1)c1cc2ccccc2o1 | – | – | – | – | – | –
CC(=O)C[n+]1cccc(Br)c1 | · | · | · | · | · | –
COC(=O)Nc1ccc(S(=O)(=O)N2CCCC(C(=O)Nc3cccnc3)C2)cc1 (configuration not stated) | – | – | – | – | – | –[1.84 µM]
CCc1c(C(=O)NNC(=S)NCc2ccccc2)csc1C | ? | 6.31µM | – | – | – | –
COc1ccc(Sc2ccccc2CN(C)C)cc1OC | – | – | – | – | – | –
O=S(=O)(Nc1cccc(-n2cnnn2)c1)c1cc(Cl)ccc1Cl | – | – | – | – | – | –
CN1/C(=C\C=C(C#N)C#N)C(C)(C)c2ccccc21 | – | – | – | – | – | –
Cc1ccccc1NC(=O)NCCc1ccc(Cl)cc1 | – | – | – | – | – | –
COc1ccc(S(=O)(=O)N(Cc2ccccc2)Cc2nc3ccccc3c(=O)[nH]2)cc1 | ? | 13µM | – | 11µM | – | –
COc1ccc(/C=C/C(=O)N2CCN(c3ccccn3)CC2)cc1 | ? | – | – | – | – | –
CC(=O)Nc1ccc(/C=N/NC(=O)CCN2CCN(c3ccccc3)CC2)cc1 | – | – | – | – | – | –
S=C(Nc1ccc(Cl)cc1Cl)NC1CCCCC1 | ? | ? | – | 0.89µM | – | ?
CCOc1ccc(CCNC(=O)Cn2nnc(-c3ccccc3Cl)n2)cc1OCC | · | · | · | · | · | –
Cc1ccccc1NC(=S)NCc1ccc(F)cc1 | – | 7.1µM | · | 6.3µM | – | –
Cc1csc(NC(=O)c2ccncc2)n1 | ? | – | – | – | – | –
SMILES | ELG1 DNA repair | RORg inh | p53 reactivation | VP16 counter | Giardia kill | BRCA1 expr act
CCn1ccnc1CNCc1cn(-c2cc(C)ccc2C)nc1-c1ccccc1 | – | 14.1µM | – | – | – | –
O=[N+]([O-])c1cccc(NC(=S)N2CCCC2)c1 | – | – | ? | – | – | –
CN(CCc1ccccc1)C(=O)c1cc(COc2ccc(F)cc2Cl)on1 | ? | ? | – | – | – | 12.6µM
O=C(NC1=NCCS1)c1cc(Cl)ccc1Cl | – | · | · | · | – | –
COC(=O)CCC(=O)NC(=S)Nc1cc(Cl)ccc1Cl | – | 10µM | – | ? | – | –
COc1ccc(/C=N/Nc2nc(C)cc(-c3ccccc3)n2)c(OC)c1 | ? | 10µM | – | 11.2µM | – | –
Cc1c(C(=O)N2CCN(S(=O)(=O)c3cccs3)CC2)oc2ccc(F)cc12 | 5.2µM | · | – | · | – | –

Source: PubChem (National Center for Advancing Translational Sciences (NCATS))
